{
  "source": "the supplement of paper PMC12632987",
  "binders": {"B1": {"name": "traf2_out_17_162_1521 (protein)", "chain": "SPLEAELKALEAELEALKKKLEELKKKLENLDKMSKEELTDLLVEASEARRKALELAERLKRLKPLIGEERAGALIAEAEAIAEELQKIANKIYKKLEEK"}, "B2": {"name": "traf2_out_17_162_1578 (protein)", "chain": "EELKKELEELKKKLEELKKKLKEFEKKLPELPKMSYEELTDLLVEVSELKREARELAEKLEELGKKLGEEEIKKLVEEAKEIAEKLQKIANKIYKEIEKK"}, "B3": {"name": "traf2_out_20_3_2068 (protein)", "chain": "EELEKELEEALEKALALLKKAAALADPETAAELDALIKELKASKELSVSDRLVAVSAVRRRVLRLAEEAEAAGDAELAAVLNKAADALNRAAQLLYQILQ"}, "B4": {"name": "traf2_out_15_48_1358 (protein)", "chain": "STEALRETARKVADLIDATLDEVAKELKALLPKAKPEVKPILEEAIRVASTHRSINDTIALLEEAIKKSDPELAKELQELRDRLLATQKEASKLINETEK"}, "B5": {"name": "traf2_out_17_162_1493 (protein)", "chain": "SELEEKKKKLEKELKELKKKLKELEKKLENIEKLSKEELTDLLVEASELKRKARQLAEEYKKLLKKTGDKELEKLIKEAEELAERAQKIANKIYKEIEKK"}, "B6": {"name": "traf2_out_20_3_2136 (protein)", "chain": "SELEEELKKELEKAKKLLEKAAALADKETAAKLKALIKRLEASEELSPEDRLVEFSEIRREVLELALAAEAAGKAELAKLLNEAADALNKAMNLLMKIIE"}, "B7": {"name": "traf2_out_8_15_2548 (protein)", "chain": "SIKEAAEKDIARLKALSDGDKESLINTLLGMAKGELRLAKIYKEEGRKEEALRTLEYARIYAEAALELAKEIGSPRLEEIKKEVEELEKEIEELRKEIEA"}, "B8": {"name": "traf2_out_20_3_2212 (protein)", "chain": "EELRKKVEEELEKIRELLEKAKPRLPEEDYARLKELLERAEEALKEDPSDALVELSELKALLLRLSQEARAAGDEELAALLDEAADAANKAANLVYKILE"}, "B9": {"name": "traf2_out_20_38_2001 (protein)", "chain": "SAEEEEEEKLKKIIDVANEAYDEASKEIEELKAAGKSVEEIAEIVRAKVRELLTAAGLEEELEELLADIDRALSSPNALRLFARIRARAVALVKQKELNE"}, "B10": {"name": "traf2_out_1_27_1004 (protein)", "chain": "STEEERELLRRANREIGRASPEERVEVIVRALEEALARGLESPEHIAVVLILSLGEEEERRRAIEAAEEVLRAAGVSEEAIERMRRRVESGWARLDKLLA"}, "B11": {"name": "traf2_out_14_149_1260 (protein)", "chain": "SATEERRRALREALELFERAAELLAAAIAAGSNDLDVEELRRLLEEAREILSKQGFVLGSLLAIEELLEEAEELTEEDLRRLLELAERAAESLEVLAEML"}, "B12": {"name": "traf2_out_17_178_1741 (protein)", "chain": "SKEEILKEISKLADEMIDVSREAAEKLTELAEKEGILTPELRERLDLVARTSNLYAFEEVANELIELSKNKEEIQKLLDETTKKLRELRKKIQEAVEKLK"}, "B13": {"name": "traf2_out_13_95_1214 (protein)", "chain": "SAEANAELREVAREYTDRAEAVIDALAAALAPDPEVQPDMDAIRAAFRRNGVRQAIALIRAAAARHPEHKADFDAAAAELEAIRREAGRRFAEILKRDEE"}, "B14": {"name": "traf2_out_9_108_2593 (protein)", "chain": "MTKEEILEEKFKKVEELVKEFIEEVDLTEEQKEELEEAIKNAKELYEKGLKETAIILLAIDLARVASKVGEEAVKELLEKLKKIDERAYSAAERMVKLLK"}, "B15": {"name": "traf2_out_17_162_1623 (protein)", "chain": "SPEEEELKRYEEELKELEKEKKELEKKAEKIDELSKEELTDLLVEASEARRRARELAERIERKREELNDPRLEELLKRAEEIAEEFQRIANKFYKKLEEK"}, "B16": {"name": "traf2_out_1_33_1031 (protein)", "chain": "SAEIERKSMALLRRTTGEMYRLLRETEEKMEKLLEEGKPAEEIEKLAEETRKKIKEIADKAIAELKALGDDLTADILESEKTDILKRLDEIKKEILAKLK"}, "B17": {"name": "traf2_out_20_38_2038 (protein)", "chain": "SEEEEEEERLERLVEVANAALDRYEARIAALQAEGKSVAEIAEWAKEEIRRILGEAGLEEEAEELIAQVRTVENRPDALRLIARILARAEALAYQKELQK"}, "B18": {"name": "traf2_out_11_131_661 (protein)", "chain": "MDAVAMAKSVAARVDERLALAKTLSPEERTRLARQALDSIEALAEYLTSHVSEMSKEDVEEAVKILRASAKKVLAADPSVAEDVKEVEKALKKLLEAAKA"}, "B19": {"name": "traf2_out_20_38_2029 (protein)", "chain": "SEEEEEERRLEELIKVANDSYDKYTKKFEKLVAEGKTVEEIAELAKKEVKEKLTAAGLEEEAKELIEDIDRALSSPNALRLIVRILARADALVHQKKINE"}, "B20": {"name": "traf2_out_3_89_2291 (protein)", "chain": "SMEKEKKIKEAKERAERYVKGFEKNARRVAKEMLEEGHSLETLRGVLEAARTAIVETFGETLKEEGIDKETRDKILEELKKKLDEIVEEVVEEAKKRREE"}, "B21": {"name": "traf2_out_11_169_862 (protein)", "chain": "KEEEFNRKLIDFALEVEDEAKKKLKEFALKLAKEAGLDVAEVEAIFEKHKNSSLSAIASALIEYFRSKGKEEEAEKILKKHDELKEEINKKVSEKIKELK"}, "B22": {"name": "traf2_out_16_177_1458 (protein)", "chain": "ELDRVMDRLVILSLIRRAALEIVRSNSPEAERYLAEARAEAEAAGDEEGLARIARIEELAAQNTPEARAELRALAAEAQREAQRLANEAERLIRERAAAE"}, "B23": {"name": "traf2_out_20_38_2034 (protein)", "chain": "SMEEEEEEKLEEIIEVANEALDKYEAEIAKWKAEGKTVEEIAEEAKKKVKELLSKVGLEEEAKILIEEIDLALSSPDAERLIARTLARAEALVKQKELNE"}, "B24": {"name": "traf2_out_20_38_2035 (protein)", "chain": "SEEEEEEEKLEEIIEVANEAYDEYMAWIAERKAAGKTVEEIAEEAKEEVKELLSKVGLEEEAEILIEDIDRALSSPDAERLIARTLARAVALVKQKELNK"}, "B25": {"name": "traf2_out_1_71_1752 (protein)", "chain": "SPEAEKAEKALEDMAKSIAEGMKTEEALERYLEAFRNHIKRVKALAKANKDDEAVKAGSIADLNLEAELLEKIAKYVDEESKKKLEELAKEAKKAAEEIK"}, "B26": {"name": "traf2_out_13_95_1034 (protein)", "chain": "SRELAEKIMEIADEAEEKILKLLEEKSKELADDPEMVKVLEEARRLALTRGVNEAIHLLREASERFPEYKEELDKLIEEIEKIREEAGKKVAELIKEEEE"}, "B27": {"name": "traf2_out_20_38_2036 (protein)", "chain": "SMEEEEEEKLEEIIRVANEAYDAYEAEIAALKAAGKTVEEIAAIAKERVRELLSKVGLEEEAEILVEDIDLALSSPEAERLIARILARAEAKVKQKELNE"}, "B28": {"name": "traf2_out_20_38_2022 (protein)", "chain": "SEEEEEKKKLEELVKVANEAYDEYTARFAEWKAAGKTVEEIAEEVKERIRELLTAAGLEEEAEILIEEVDLALKSPEAERLLVRTLARAVALVHQKELQK"}, "B29": {"name": "traf2_out_13_95_1078 (protein)", "chain": "SAEANKKIMEIADEMLEKSLKILKELSKKVADNPEMKAAVEEAIHLAETQGINAAIHLLEKLSEANPEYKELLDEAIKKLKEIKEEAGKKVAEILKEEKE"}},
  "note": "Over roughly 1,800 sequences, “median log2 fold change of GCK-ALFA target abundance (FLAG IP / Myc IP barcode read proportion)” has its median near 0.14; the lowest 2% begin near -0.84. Shown is part of a subset that was picked to be rich in the lowest values.",
  "data": [
    {"target": "T1, TRAF2, Q12933", "T1 chain": "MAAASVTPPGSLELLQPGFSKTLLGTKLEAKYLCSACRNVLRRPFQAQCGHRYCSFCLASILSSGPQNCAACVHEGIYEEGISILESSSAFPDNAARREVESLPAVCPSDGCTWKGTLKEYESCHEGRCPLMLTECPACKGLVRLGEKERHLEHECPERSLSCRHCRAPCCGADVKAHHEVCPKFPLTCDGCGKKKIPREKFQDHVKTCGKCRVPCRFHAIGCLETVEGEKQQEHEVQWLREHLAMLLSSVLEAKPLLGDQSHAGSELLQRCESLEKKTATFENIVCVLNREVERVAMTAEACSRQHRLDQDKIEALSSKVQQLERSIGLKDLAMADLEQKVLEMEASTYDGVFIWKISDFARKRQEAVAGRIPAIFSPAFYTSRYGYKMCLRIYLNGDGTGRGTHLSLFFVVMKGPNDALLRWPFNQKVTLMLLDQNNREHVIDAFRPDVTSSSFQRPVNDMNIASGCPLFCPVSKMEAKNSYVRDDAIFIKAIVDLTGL", "experiment": "median log2 fold change of GCK-ALFA target abundance (FLAG IP / Myc IP barcode read proportion) (log2 ratio); each designed protein is fused to an ALFA-tag nanobody in HEK293 cells to bring the named protein to FLAG-tagged glucokinase (GCK); Myc marks an untargeted standard; higher = target protein stabilised (more abundant)", "details": "target protein: 3xFLAG-MCP-GCK-ALFA reporter; HEK293 landing pad (RPLP)", "method_in_brief": "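HEK293 landing-pad cells received a recombined binder library fused to the ALFA nanobody and were induced with 2 μg mL^−1 doxycycline, then transfected with a plasmid encoding a FLAG-tagged target and a Myc-tagged standard. Lysates were collected after 48 h for anti-FLAG and anti-Myc immunoprecipitation, and the circular RNA barcodes were reverse transcribed, amplified and sequenced. Target abundance for each binder is the median log2 ratio of FLAG to Myc barcode read proportions. Barcodes had to reach a proportion of at least 10^−7 in both replicates, each binder needed at least 3 barcodes per replicate, a pseudocount of 10^−6 was applied, and the two replicates were pooled.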", "values": [
      {"binder": "B1", "median log2 fold change": 0.311},
      {"binder": "B2", "median log2 fold change": 0.34},
      {"binder": "B3", "median log2 fold change": -0.0614},
      {"binder": "B4", "median log2 fold change": 0.33},
      {"binder": "B5", "median log2 fold change": 0.47},
      {"binder": "B6", "median log2 fold change": 0.345},
      {"binder": "B7", "median log2 fold change": 0.203},
      {"binder": "B8", "median log2 fold change": -0.0318},
      {"binder": "B9", "median log2 fold change": -1.24},
      {"binder": "B10", "median log2 fold change": 0.0667},
      {"binder": "B11", "median log2 fold change": 0.0539},
      {"binder": "B12", "median log2 fold change": -0.0674},
      {"binder": "B13", "median log2 fold change": -0.892},
      {"binder": "B14", "median log2 fold change": -0.0117},
      {"binder": "B15", "median log2 fold change": 0.4},
      {"binder": "B16", "median log2 fold change": 0.233},
      {"binder": "B17", "median log2 fold change": -1.39},
      {"binder": "B18", "median log2 fold change": 0.0951},
      {"binder": "B19", "median log2 fold change": -1.3},
      {"binder": "B20", "median log2 fold change": -0.996},
      {"binder": "B21", "median log2 fold change": 0.0801},
      {"binder": "B22", "median log2 fold change": -0.327},
      {"binder": "B23", "median log2 fold change": -0.126},
      {"binder": "B24", "median log2 fold change": -1.16},
      {"binder": "B25", "median log2 fold change": -0.948},
      {"binder": "B26", "median log2 fold change": -0.375},
      {"binder": "B27", "median log2 fold change": -1.27},
      {"binder": "B28", "median log2 fold change": -0.885},
      {"binder": "B29", "median log2 fold change": 0.00315}
    ]}
  ]
}
